Screening results deposited in PubChem BioAssay by several laboratories.
Rows were chosen to be rich in hits. Some 4.2% of all compounds tested hit in one or more screens of this group.
CCHFV vOTU inh – CCHFV vOTU protease inhibitors, primary screen, biochemical, Pep-AMC substrate, fluorescence | actives 0.55% (n = 370,000) | inhibition, % at 11.5 µM | AID 651958, 2012; further: 0% = vehicle wells with enzyme and 100% = no enzyme wells
RecA splice inh – Mtb RecA intein splicing inhibitors, primary screen, biochemical, fluorescence, HTS. Protein RecA (Mycobacterium tuberculosis (strain ATCC 25618 / H37Rv)), P9WHJ3. cell-free RecA intein splicing. inhibition, % (no concentration beside the values). actives 0.75% (n = 290,000); in the data active means inhibition above about 30%;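 further: 0% = vehicle wells and 100% = reference inhibitor control wells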
GDH-TPI counter – GDH-TPI coupling enzyme inhibitors, primary screen, artefact control for M. tuberculosis FBA inhibitor project, biochemical, absorbance, full deck | GDH-TPI coupled enzyme counterscreen, NADH absorbance | inhibition, % at 4.8 µM | actives 1.2% (n = 360,000);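 further: 0% = DMSO wells and 100% = wells lacking the enzyme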
Mtb FBA inh – Mtb FBA enzyme inhibitors, primary screen, biochemical, fluorescence, strain H37Rv; inhibition, % at 1 µM; purified M. tuberculosis FBA, fluorescence read-out; actives 2.3% (n = 360,000); AID 588726, 2011; in the data active means inhibition above about 27%;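 further: 0% = vehicle and 100% = reference inhibitor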
Target sequence (P9WQA3 whole entry, looked up): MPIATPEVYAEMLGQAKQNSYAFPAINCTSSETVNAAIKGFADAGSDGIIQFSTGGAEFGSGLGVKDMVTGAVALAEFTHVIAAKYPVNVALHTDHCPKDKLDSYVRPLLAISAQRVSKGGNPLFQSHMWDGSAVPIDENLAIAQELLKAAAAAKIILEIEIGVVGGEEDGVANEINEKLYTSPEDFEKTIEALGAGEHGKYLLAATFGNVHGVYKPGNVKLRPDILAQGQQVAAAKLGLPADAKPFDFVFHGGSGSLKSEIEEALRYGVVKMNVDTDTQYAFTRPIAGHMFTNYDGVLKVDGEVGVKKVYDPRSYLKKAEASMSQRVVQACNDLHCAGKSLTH
GFP chromophore – counter-screen: blocks GFP chromophore formation, dose response, counter-screen, biochemical, fluorescence, homogeneous; shares compounds with RecA splice inh; cell-free GFP chromophore formation; EC50, µM; actives 83% (n = 2,100); AID 434968, 2010; call rule not given here
The depositor's hits bear a star; . = not tested or not shown. Unless noted, no stated cut-off is given here; in the data, active means inhibition above about 30%; inactive means the rest.

SMILES	CCHFV vOTU inh	RecA splice inh	GDH-TPI counter	Mtb FBA inh	GFP chromophore
COc1cc(OC)cc(-c2c(C#Cc3ccsc3)c3cc(Br)ccc3n2C)c1	-8.1	.	8.8	13.4	.
Cc1ccc2c(c1)N(C(=O)CCC(=O)NC1CCC(C)CC1)CCO2 (centres undefined)	0.6	0.5	3.4	-0.2	.
COc1ccccc1NS(=O)(=O)c1ccc(C(=O)N2CCCCCC2)cc1	2.4	.	1.8	1.0	.
O=C(COC(=O)c1cccc(OC(F)F)c1)Nc1ncccn1	6.5	.	0.4	3.9	.
COC(=O)C[C@]1(C(=O)OC)CN(C#N)N(c2ccc(Cl)cc2)C12c1ccccc1-c1ccccc12	22.6	73.7*	10.4	-1.6	4.65*
CN(C)c1ccc(NC(=O)Nc2ccc3c(c2)c(=O)n(C)n3-c2ccccc2)cc1	2.0	.	-0.9	0.9	.
NC(=O)c1nc[nH]c1C(=O)Nc1cccc(C(F)(F)F)c1	10.4	.	-2.3	-1.5	.
Cc1cc(C(c2ccc(O)cc2)c2cc(C)c(O)cc2C)c(C)cc1O	-3.4	33.1*	3.5	0.4	>38
Nc1ccc2nc(CCCCc3nc4ccccc4[nH]3)[nH]c2c1	-7.5	35.8*	5.7	4.0	>38
COc1ccc(N(C(=O)CCl)C(C(=O)NCCc2ccccc2)c2cccs2)cc1 (centres undefined)	1.9	75.8*	-3.0	0.8	1.71*
CCCC1=NCCn2cccc21	-5.4	-1.5	4.6	1.4	.
CCN(C(=O)c1cc(Cl)ccc1OC)c1ccccc1C	3.0	-1.3	4.2	-2.1	.
O=C(COc1ccccc1F)Nc1nnc(-c2ccncc2)s1	-7.2	-1.0	13.7	11.1	.
CCN(CC)C(=O)CSc1nnc2nnc3cc(OC)ccc3n12	3.5	31.0*	7.7	-3.5	>38
COc1cccc(-c2nc(-c3ccccn3)no2)c1OC	8.1	1.6	-0.4	-2.8	.
COc1ccc(N(Cc2cc(=O)[nH]c3ccccc23)C(=O)CCl)cc1	-18.4	.	7.7	1.4	15.3*
CCSc1c([N+](=O)[O-])c(=O)n(-c2ccccc2)c2ccccc12	-11.5	39.9*	-6.2	-8.2	>38
CCOC(=O)C1=C(C)NC2(O)c3ccccc3C(=O)C12O (centres undefined)	10.2	32.9*	15.8	0.1	27.7*
COc1ccc(-c2ccc(C(=O)NC3CCCCC3)c3occc23)c(C)c1	3.1	.	2.7	15.1	.
CS(=O)(=O)c1ncc(Cl)c(C(=O)Nc2ccc3ccccc3c2)n1	10.4	30.9*	0.7	-0.8	12.4*
CCOC(=O)c1c(CN2CCN(C)CC2)n(-c2ccccc2)c2cc(Br)c(O)cc12	1.9	-1.2	-3.9	1.0	.
Cc1c(OCC(=O)OC(C)(C)C)ccc2c3c(c(=O)oc12)CCC3	2.3	4.8	11.8	8.7	.
CS(=O)(=O)c1ccc(C(=O)OCc2nnc(-c3ccccc3)o2)cc1[N+](=O)[O-]	-7.8	73.5*	2.8	2.5	13.6*
Cc1ccc(CNC(=O)c2ccc(N(C)S(=O)(=O)c3ccccc3)cc2)cc1	13.0	37.4*	11.2	0.0	>38
Cc1oc2cc3oc(=O)c(CCC(=O)NC4CC4)c(C)c3cc2c1C	-9.6	1.6	10.8	9.5	.
SMILES	CCHFV vOTU inh	RecA splice inh	GDH-TPI counter	Mtb FBA inh	GFP chromophore
O=S(=O)(c1ccc(Br)s1)N1CCC2(CC1)OCCO2	0.2	19.0	-2.8	1.1	.
COc1ccc(C(=O)NNC(=O)c2ccc3ccccc3c2O)cc1	-6.1	-0.5	9.4	2.0	.
CCCCCc1c2c(cc(O)c1C(=O)O)OC(=O)c1c(cc(OC)cc1C(=O)CCCC)O2	.	30.8*	2.8	-0.9	12.1*
CCOC(=O)c1c(CSC(=N)N)n(-c2ccccc2)c2cc(Br)c(OC(C)=O)cc12	4.8	47.7*	10.2	-0.3	20.4*
CS(=O)(=O)c1nc([N+](=O)[O-])nn1CCCc1ccccc1	.	51.2*	5.4	-1.6	26.1*
COc1ccc(-c2cc(C)no2)cc1S(=O)(=O)N1CCCN(Cc2ccccc2Cl)C1	13.3	-3.9	1.3	-3.9	.
CC(=O)NC(Cc1ccc(N(CCCl)CCCl)cc1)C(=O)O (centres undefined)	-8.2	0.5	8.1	0.9	.
Cc1ccc2[nH]c3c(c2c1)CN(C(=O)CN1CCSCC1)CC3	-4.5	61.3*	.	.	0.191*
C#CCOc1ccc(Br)cc1C(c1c(C)[nH][nH]c1=O)c1c(C)[nH][nH]c1=O	-7.5	94.0*	-2.9	-0.4	2.21*
Cn1c(/C(C#N)=C/c2cccc(O)c2)nc2ccccc21	-5.4	4.1	16.4	1.6	.
Cc1ccc(C2C(C#N)=C(N)Oc3n[nH]c(-c4cccs4)c32)cc1 (centres undefined)	12.4	65.7*	6.8	1.5	7.61*
N#CCCN(C(=O)COC(=O)CCC(=O)c1cccs1)c1ccccc1	-11.2	.	-5.7	-1.6	.
Cc1ccc(/C=N/N2CCN(c3ccccn3)CC2)o1	-7.1	-0.5	10.2	-4.4	.
Oc1ccccc1-c1cnc2cccnn12	-9.9	.	15.5	-1.4	.
N#CCC(=O)N/N=C/c1c(-c2ccccc2)n(-c2ccccc2)c2ccccc12	16.6	-0.4	10.3	-2.8	.
COc1cc(N)c(C(=O)c2nccc3cc(OC)c(OC)cc23)cc1OC	6.8	17.9	8.6	-2.8	.
Cc1[nH]c2ccccc2c1C(C#N)(C#N)C1C(=O)c2ccccc2C1=O	-13.0	42.1*	13.6	-4.7	34.1*
COC(=O)/C(=C\c1ccc2c(c1)c1ccccc1n2C)NC(=O)c1ccccc1	-16.9	1.6	21.0	0.3	.
COc1ccc(-c2oc3c(c2C#CC2(O)CCCCC2)C(OC)CCC3)cc1 (centres undefined)	-27.9	.	.	.	.
CCOC(=O)c1ccc(CC2S/C(=C(\C#N)C(C)=O)NC2=O)cc1 (centres undefined)	21.4	81.7*	27.0	2.0	>38
Cc1cccc(N(Cc2cc(=O)[nH]c3ccccc23)C(=O)CCl)c1	-7.5	41.4*	3.9	7.0	8.03*
CC(C)c1ccc(/C=N/NC(=O)c2cccc(S(=O)(=O)N3CCOCC3)c2)cc1	19.2	1.5	3.1	3.8	.
CCCCCNC(=O)C(c1cccc2ccccc12)n1c(=O)c(-c2ccco2)nc2ccccc21 (centres undefined)	18.8	.	.	.	.
